ALDH1A1 block = inhibitors of human aldehyde dehydrogenase 1A1 | P00352 | Purified ALDH1A1, NADH fluorescence, propionaldehyde substrate | Potency, µM (top dose mostly 75.3 µM), most hits filed as inhibitors | hit rate 7.3% among 220,000 | AID 1030
Target sequence (P00352 whole entry, looked up): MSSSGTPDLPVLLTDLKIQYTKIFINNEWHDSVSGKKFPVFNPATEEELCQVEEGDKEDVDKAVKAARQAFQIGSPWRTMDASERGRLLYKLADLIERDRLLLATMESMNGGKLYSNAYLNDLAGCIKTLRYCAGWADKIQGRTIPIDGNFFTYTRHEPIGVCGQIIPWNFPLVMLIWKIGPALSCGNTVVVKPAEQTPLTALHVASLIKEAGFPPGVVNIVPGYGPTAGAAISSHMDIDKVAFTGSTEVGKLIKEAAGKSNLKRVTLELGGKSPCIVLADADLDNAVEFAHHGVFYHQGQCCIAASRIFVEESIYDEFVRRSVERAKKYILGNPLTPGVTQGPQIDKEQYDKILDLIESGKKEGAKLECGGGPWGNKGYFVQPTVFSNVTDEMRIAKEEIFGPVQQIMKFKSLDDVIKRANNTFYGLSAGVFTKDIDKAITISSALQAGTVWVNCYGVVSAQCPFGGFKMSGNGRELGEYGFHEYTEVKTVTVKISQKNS
HPGD inh = blocks human HPGD enzyme activity. purified HPGD, NADH fluorescence kinetic, PGE2 substrate. AID 894. P15428. hit rate 4.3% among 150,000. Potency, µM, usual class: inhibitors
Target sequence (P15428 whole entry, looked up): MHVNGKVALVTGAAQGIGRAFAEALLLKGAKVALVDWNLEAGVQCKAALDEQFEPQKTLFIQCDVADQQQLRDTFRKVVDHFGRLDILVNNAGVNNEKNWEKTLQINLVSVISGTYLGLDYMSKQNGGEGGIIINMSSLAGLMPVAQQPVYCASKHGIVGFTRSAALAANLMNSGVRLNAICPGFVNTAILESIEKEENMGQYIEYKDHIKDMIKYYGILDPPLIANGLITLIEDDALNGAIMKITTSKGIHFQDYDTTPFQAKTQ
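20 nM HPGD preincubated 15 min at room temperature with compound in 50 mM Tris-HCl pH 8, 0.01% Tween 20. Started with 1 mM NAD+ and 30 uM prostaglandin E2; NADH fluorescence (360/450 nm) read 5 times over 30-s intervals, last minus first.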
IMPase Li cell = membrane-permeable IMPase blocker, potentiated with lithium. Potency, µM (titrated, usually from 59.4 µM), most hits filed as inhibitors. hit rate 0.35% among 210,000. CHO-M1 cells, IP1 TR-FRET (IP-One), carbachol + lithium; active = well fitted curve in the direction sought with a large enough effect; inconclusive = small, poorly fitted or top-dose-only effect, or another doubt; inactive = no such curve, though single readings can be large; an effect the other way counts as inactive or inconclusive;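 also: IP1 builds up when IMPase is blocked and the TR-FRET signal falls; nearly all actives have a fitted effect of over 50% in size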
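Steps: plate 2000 CHO-M1 cells per well and culture 16–30 h; add compound and lithium; incubate 30 min, 37C; add d2-IP1 tracer and Eu cryptate anti-IP1 antibody in lysis buffer; read after 10 min at room temperature.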
LMNA splice mod = modulators of lamin A splicing; HeLa LMNA splicing GFP/RFP minigene ratio, 48 h; Potency, µM (series often up to 46.1 µM), actives largely listed as inhibitors; hit rate 0.01% among 200,000; AID 1487; active = well fitted inhibition curve with a large enough effect in the signal ratio, with a control signal flat, not every such curve was filed as active; inconclusive = small, poorly fitted or top-dose-only effect, or effect the other way, or a change in a side signal; the % refers to the signal ratio
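Read-out is the ratio of GFP to DsRed2 object intensity, acquired by 488 nm laser-scanning cytometry on HeLa lamin A-EGFP minigene reporter cells. Compound incubation 48 hrs at 37 °C in Opti-MEM with 2% FBS; DMSO 0.5% final.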
KinaseGlo FLuc = blocks Kinase-Glo luciferase, a counter-screen artifact; Q27757; Potency, µM (top dose mostly 38.3 µM), hits mostly inhibitors; hit rate 0.28% among 200,000; Kinase-Glo luciferase, ATP luminescence, 8 min; active = well fitted curve in the direction sought with a large enough effect; inconclusive = small, poorly fitted or top-dose-only effect, or another doubt; inactive = no such curve, though single readings can be large; an effect the other way counts as inactive or inconclusive; also: nearly all actives have a fitted effect of over 60% in size
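Light output from Kinase-Glo luciferase with luciferin and 10 uM ATP in 50 mM imidazole pH 7.2, KCl, MgCl2, Tween 20, BSA; compound pin-delivered, 8-min ambient incubation, then luminescence read.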
Hits are given with their value; [ ] = remark or other dose. Only some compounds are listed: those with a hit (about 9% of all), similar ones and a draw of the others. Unless noted, calls follow the shape of the dose curve; as a rule, active = well fitted inhibition curve with a large enough effect (not every such curve was filed as active); inconclusive = small, poorly fitted or top-dose-only effect, or another doubt; inactive = no such curve, though single readings can be large or run the other way.

Screening Cc1ccc2cc(C#N)c(NCCCNC(=O)C3CCCO3)nc2c1 (stereo not drawn) returned ALDH1A1 block inconclusive, HPGD inh inconclusive, IMPase Li cell inactive, LMNA splice mod inactive and KinaseGlo FLuc inactive.
For CCN(CC)S(=O)(=O)c1ccc(C)c(NC(=S)NNC(=O)C2CC2)c1 the results were ALDH1A1 block 8.91µM, HPGD inh inactive, IMPase Li cell inactive, LMNA splice mod inactive and KinaseGlo FLuc inactive.
`CCOC(=O)c1ccc(S(=O)(=O)Nc2nc3cc(S(=O)(=O)NC4=NCCCCC4)ccc3s2)cc1` gave ALDH1A1 block 25µM, IMPase Li cell inactive, LMNA splice mod inactive and KinaseGlo FLuc inactive.
CCC(/C=C/C(C)C1CCC2C3CCC4=CC(=O)CC[C@@]4(C)C3CC[C@@]12C)C(C)C (stereo partly drawn) was read as ALDH1A1 block inactive, HPGD inh inactive, IMPase Li cell inactive, LMNA splice mod inactive and KinaseGlo FLuc inactive.
`Cc1cccn2c(=O)c(C(=O)N3CCN(c4ccccc4)CC3)cnc12` gave LMNA splice mod inactive.
For Cc1cccc(C)c1-n1nnnc1SCSc1nnnn1-c1c(C)cccc1C the results were ALDH1A1 block inconclusive, HPGD inh inactive, IMPase Li cell inactive, LMNA splice mod inactive and KinaseGlo FLuc inactive.
For Cc1ccc(NC(=O)N/C=C/c2ccco2)cc1 the results were ALDH1A1 block 7.94µM, HPGD inh inactive, IMPase Li cell inactive, LMNA splice mod inactive and KinaseGlo FLuc inactive.
Screening Cc1ccc(NC(=O)CSC2=C(C#N)C(c3ccco3)C3=C(CCCC3=O)N2)cc1 (stereo not drawn) returned ALDH1A1 block inconclusive, HPGD inh inconclusive, IMPase Li cell inactive, LMNA splice mod inconclusive and KinaseGlo FLuc inactive.
For NCCC[C@@H](CC(=O)N[C@@H]1CCNC[C@H]1C(=O)N[C@H](CC(=O)N[C@@H](CCC(=O)O)CC(=O)O)Cc1c[nH]c2ccccc12)NC(=O)C[C@H](Cc1ccccc1)NC(=O)[C@@H]1CCCC[C@H]1N the results were ALDH1A1 block inactive, HPGD inh inactive, IMPase Li cell inactive and KinaseGlo FLuc inactive.
C(=C\CSc1nnnn1-c1ccccc1)/CSc1nnnn1-c1ccccc1 was read as ALDH1A1 block 0.1µM, HPGD inh inconclusive, IMPase Li cell inactive, LMNA splice mod inconclusive and KinaseGlo FLuc inactive.
`CC1(C)CC(=O)C(C=NCCN2CCN(C(=O)C34CC5CC(CC(C5)C3)C4)CC2)=C(O)C1` gave ALDH1A1 block 7.94µM, HPGD inh inactive, IMPase Li cell inactive, LMNA splice mod inactive and KinaseGlo FLuc inactive.
For CCOC(=O)N1CCC(NC(=O)C2CCN(C(=O)N3CC(C)Oc4ccccc43)CC2)CC1 (stereo not drawn) the results were ALDH1A1 block inconclusive, HPGD inh inactive, IMPase Li cell inactive, LMNA splice mod inactive and KinaseGlo FLuc inactive.
`COc1ccc2cc(CN(CC3COCCO3)S(=O)(=O)c3c(C)cc(C)cc3C)c(=O)[nH]c2c1` (stereo not drawn) gave ALDH1A1 block inactive, HPGD inh inactive, IMPase Li cell inactive, LMNA splice mod inactive and KinaseGlo FLuc inactive.
Screening Cc1nnc(SCC(=O)c2ccc(Br)cc2)s1 returned ALDH1A1 block inactive, IMPase Li cell inactive, LMNA splice mod inactive and KinaseGlo FLuc inactive.
For COc1ccc(CCNc2ncnc3c2c(-c2ccccc2)cn3-c2ccc(F)cc2)cc1OC the results were LMNA splice mod inactive.
Fc1ccc(-c2nn3c(C4COc5ccccc5O4)nnc3s2)cc1 (stereo not drawn) was read as ALDH1A1 block 32µM, HPGD inh 28µM, IMPase Li cell inactive, LMNA splice mod inactive and KinaseGlo FLuc inactive.
NS(=O)(=O)c1ccc(Cc2ncc(C(F)(F)F)cc2Cl)s1 was read as ALDH1A1 block inactive, HPGD inh inactive, IMPase Li cell inactive, LMNA splice mod inactive and KinaseGlo FLuc inactive.
Screening COc1cccc(C(=O)N=c2sc3cc(S(C)(=O)=O)ccc3n2C)c1 returned ALDH1A1 block inconclusive, IMPase Li cell inactive, LMNA splice mod inactive and KinaseGlo FLuc inactive.
Screening CCOc1ccc(Cc2onc3c2C(=O)CC(C)(C)C3)cc1OCC returned ALDH1A1 block 8.9µM, IMPase Li cell inactive, LMNA splice mod inactive and KinaseGlo FLuc inactive.
Screening O=c1[nH]c(C(F)(F)F)nc2c1nnn2Cc1ccccc1F returned ALDH1A1 block inactive, HPGD inh 18µM, IMPase Li cell inactive, LMNA splice mod inactive and KinaseGlo FLuc inactive.
O=C(CSCc1ccco1)Nc1cc(C(F)(F)F)ccc1N1CCOCC1 was read as ALDH1A1 block 7.1µM, HPGD inh 28µM, IMPase Li cell inactive, LMNA splice mod inactive and KinaseGlo FLuc inactive.
`O=C(NC1CCCC1)c1ccc(CSc2nc3ccncc3n2Cc2ccc(F)cc2)cc1` gave ALDH1A1 block inactive, HPGD inh 3.2µM, IMPase Li cell inactive, LMNA splice mod inactive and KinaseGlo FLuc inactive.
Nc1nnc(SCC(=O)Nc2cc(C(F)(F)F)ccc2N2CCOCC2)s1 was read as ALDH1A1 block inactive, HPGD inh inactive, IMPase Li cell inactive, LMNA splice mod inactive and KinaseGlo FLuc inactive.
Screening COc1ccc(CSc2nc3ncccc3[nH]2)cc1 returned LMNA splice mod inactive.
Screening CCOc1ccc(S(=O)(=O)Nc2ccc(S(=O)(=O)N3CCCCC3)cc2)cc1 returned ALDH1A1 block 2.2µM, HPGD inh inactive, IMPase Li cell inactive, LMNA splice mod inactive and KinaseGlo FLuc inactive.
Screening COc1ccc(CNc2ncnc3ccc(-c4c(C)noc4C)cc23)c(OC)c1 returned ALDH1A1 block inactive, IMPase Li cell inactive and LMNA splice mod 2.8µM.
CN1CCN(C(=O)C2=C[C@H](c3ccc(C(F)(F)F)cc3)C[C@H](OCc3ccc(CO)cc3)O2)CC1 was read as ALDH1A1 block inactive and IMPase Li cell inactive.
O=C1NC(CCc2ccccc2)C(=O)N1CCOc1cccc(Br)c1 (stereo not drawn) was read as ALDH1A1 block inconclusive, IMPase Li cell inactive and KinaseGlo FLuc inactive.
Screening Cn1c(SCC(=O)N/N=C/C=C/c2ccccc2[N+](=O)[O-])nc2ccccc21 returned ALDH1A1 block inconclusive, HPGD inh inactive, IMPase Li cell inactive, LMNA splice mod inactive and KinaseGlo FLuc inactive.
`CCn1c(/C=C2/C(=O)N(C)c3ccccc32)nc2ccccc2c1=O` gave ALDH1A1 block 9.46µM, HPGD inh inactive, IMPase Li cell inactive, LMNA splice mod inactive and KinaseGlo FLuc inactive.
CCOc1ccc(-c2nc(Cn3c(=O)cc(C)c4c(C)nn(-c5ccccc5)c43)c(C)o2)cc1 was read as LMNA splice mod inactive.
Screening Cc1[nH]n(C(N)=S)c(=O)c1N=Nc1ccc(S(=O)(=O)N2CCCCCC2)cc1 returned ALDH1A1 block 11µM, HPGD inh 16µM, IMPase Li cell inactive, LMNA splice mod inactive and KinaseGlo FLuc inactive.
`CCCCC(=O)NC(NC(=S)N1CCOCC1)C(Cl)(Cl)Cl` (stereo not drawn) gave ALDH1A1 block 11.2µM, HPGD inh inactive, IMPase Li cell inactive, LMNA splice mod inactive and KinaseGlo FLuc inactive.
For COC(=O)CN1C(=O)N/C(=C/c2cc3c(cc2OC)OCO3)C1=O the results were ALDH1A1 block 7.9µM, IMPase Li cell inactive and KinaseGlo FLuc inactive.
CCN(CC)S(=O)(=O)c1ccc(NN=C2CCN(C)CC2)c([N+](=O)[O-])c1 was read as ALDH1A1 block inactive, IMPase Li cell inactive, LMNA splice mod inactive and KinaseGlo FLuc inactive.
`O=C(c1csc2ccccc12)N1CCN(c2ccccn2)CC1` gave ALDH1A1 block inconclusive, HPGD inh inactive, IMPase Li cell inactive, LMNA splice mod inactive and KinaseGlo FLuc inactive.
For CCC(=O)n1nc(-c2ccco2)nc1SCc1ccccc1 the results were ALDH1A1 block inconclusive, HPGD inh 12.6µM, IMPase Li cell inactive, LMNA splice mod inactive and KinaseGlo FLuc inactive.

Screening results from PubChem.
